This is one part of a sample in which hits are shown more often than they occur.
VACV mCherry inh = vaccinia inhibition (mCherry reporter); Vaccinia virus mCherry reporter infection, fluorescence; Potency, µM (series often up to 36.5 µM), hits mostly inhibitors; hit rate 0.63% among 310,000; AID 720579; calls by dose curve; tested in A549 cells; further: nearly all actives have a fitted effect of over 35% in size
Vaccinia Venus = inhibitors of vaccinia virus (Venus reporter). Vaccinia virus Venus reporter expression, fluorescence. Potency, µM (doses to about 36.5 µM), most hits filed as inhibitors. hit rate 0.46% among 330,000. AID 720580; calls by dose curve; tested in A549 cells; further: nearly all actives have a fitted effect of over 30% in size
LASV entry inh = inhibitors of Lassa virus binding or cell entry; Lassa virus pseudotype entry inhibition, cell reporter; Potency, µM (series often up to 37.9 µM), hits mostly inhibitors; hit rate 1.2% among 300,000; AID 540256; calls by dose curve; tested in HEK293 cells; further: nearly all actives have a fitted effect of over 50% in size
Cycloheximide cs = affects cycloheximide protein synthesis inhibition readout, counter-screen | cell reporter, cycloheximide protein synthesis inhibition counterscreen | max response, % | hit rate 12% among 300,000; in the data active means max response mostly above about 13%, no sharp cut-off; inactive means mostly below about 14%; further: read at 38.3 µM for the half of the compounds with a filed dose
MARV entry inh = Marburg virus entry inhibition; Potency, µM (series often up to 37.8 µM), hits mostly inhibitors; AID 540276; Marburg virus pseudotyped entry inhibition, cell reporter; hit rate 1.8% among 300,000; calls by dose curve; tested in HEK293 cells
Shiga inhibitor = Shiga toxin inhibition. Vero cells, Shiga toxin protein synthesis inhibition reporter. hit rate 9.2% among 290,000. inhibition, % at 38.7 µM; in the data active means inhibition mostly above about 28%, no sharp cut-off; inactive means mostly below about 43%
Each line names hits and unclear results; the compound was inactive in the other large screens.

O=C(Nc1cccc2ccccc12)c1ccc(OC(=S)N2CCOCC2)cc1	LASV entry inh 1.5µM, Cycloheximide cs 55, MARV entry inh 2.6µM, Shiga inhibitor 103
CCc1cccc2c(C(=O)C(NCCCOC)c3ccccc3)c[nH]c12 (stereo unspecified)	LASV entry inh inconclusive, MARV entry inh 13µM
CCc1ccc(-n2c(N3CCN(c4ccc(F)cc4)CC3)nc3ccccc3c2=O)cc1	MARV entry inh inconclusive (no result: Cycloheximide cs, Shiga inhibitor)
O=C(COc1ccccc1F)N/N=C1\CCCc2ccccc21	Cycloheximide cs 35, Shiga inhibitor 79
CC(=O)N1c2ccccc2CC1C(=O)N1CCN(c2cccc(Cl)c2)CC1 (stereo unspecified)	none (no result: Cycloheximide cs, MARV entry inh, Shiga inhibitor)
Nc1ncnc(Nc2c(F)cccc2F)n1	MARV entry inh inconclusive
Nc1c(C(=O)Nc2ccc(Br)cc2)sc2nc(-c3ccco3)ccc12	VACV mCherry inh inconclusive, LASV entry inh inconclusive, Cycloheximide cs 28.8, Shiga inhibitor 37.9
COc1ccc(C(C#N)N2CCC(c3ccccc3)=N2)cc1 (stereo unspecified)	Cycloheximide cs 21, MARV entry inh inconclusive, Shiga inhibitor 43
Cc1cc(O)cc2c1C1CCC3(C)C(=O)CCC3C1C=C2 (stereo unspecified)	VACV mCherry inh 1.8µM, Vaccinia Venus inconclusive, MARV entry inh inconclusive (no result: Cycloheximide cs, Shiga inhibitor)
CNC(=S)N/N=C/c1c(C)nn(-c2ccccc2)c1Cl	Cycloheximide cs 35, Shiga inhibitor 61 (no result: VACV mCherry inh, Vaccinia Venus)
CC(=O)c1ccc(OCc2cc(C(=O)N(C)Cc3ccccn3)no2)cc1	LASV entry inh inconclusive, Cycloheximide cs 62, Shiga inhibitor 52
COc1cc(OC)c(OC)cc1/C=N/Nc1nc2ccccc2[nH]1	none (no result: VACV mCherry inh, Vaccinia Venus, LASV entry inh, MARV entry inh)
Cc1ccc(C(=O)CNc2ccccc2C)cc1	Cycloheximide cs 42, Shiga inhibitor 118
O=C(/C=C\Nc1ccc2c(c1)OCO2)c1ccccn1	LASV entry inh 0.447µM, MARV entry inh inconclusive
Cc1c(CNC2CCCCCC2)c(C(=O)O)c(C)n1Cc1c(F)cccc1Cl	none (no result: Cycloheximide cs, Shiga inhibitor)
N#C/C(=C\c1ccc2c(c1)OCO2)C(=O)NCc1ccco1	none (no result: VACV mCherry inh, Vaccinia Venus)
CCOC(=O)c1ccccc1NC(=O)C1CCCO1 (stereo unspecified)	none (no result: VACV mCherry inh, Vaccinia Venus, LASV entry inh, MARV entry inh)
Cc1ccc(-n2cnc3cc(C(=O)NCCC4=CCCCC4)ccc32)c(C)c1	LASV entry inh inconclusive (no result: Cycloheximide cs, MARV entry inh, Shiga inhibitor)
Cc1ccc2oc3c(c(=O)c2c1)C(c1cccs1)N(CCCN(C)C)C3=O (stereo unspecified)	Cycloheximide cs 39, Shiga inhibitor 48 (no result: LASV entry inh)
CC(=O)C1=NN(c2ccccc2)C(c2cccs2)N1c1ccc(N(C)C)cc1 (stereo unspecified)	LASV entry inh 21µM, MARV entry inh inconclusive (no result: VACV mCherry inh, Vaccinia Venus)
O=C(Nc1ccccc1)C1=C[C@@H](c2ccc(Br)cc2)C[C@@H](OCc2ccc(CO)cc2)O1	VACV mCherry inh inconclusive, Cycloheximide cs 46, Shiga inhibitor 86 (no result: LASV entry inh, MARV entry inh)
COc1ccccc1C(=O)Nc1ccc(S(=O)(=O)N2CCc3ccccc32)cc1	MARV entry inh inconclusive
O=C(C[n+]1cccc2cc(Cl)ccc21)c1ccc2c(c1)CCCC2	none (no result: LASV entry inh, Cycloheximide cs, MARV entry inh, Shiga inhibitor)
COc1ccc(C(=O)NCCSCc2cccc(Cl)c2)cc1OC	none (no result: VACV mCherry inh, Vaccinia Venus, LASV entry inh, MARV entry inh)
COc1ccc(-c2noc(-c3ccccc3F)n2)cc1	Cycloheximide cs 51.4, Shiga inhibitor 91.4 (no result: LASV entry inh, MARV entry inh)
Cc1ccc(C(=O)CC(c2cccs2)S(=O)(=O)c2ccc(C)cc2)cc1 (stereo unspecified)	Cycloheximide cs 23, MARV entry inh inconclusive
CC(C)(C)NC(=O)NCCc1ccccc1	Cycloheximide cs 35.9, MARV entry inh inconclusive, Shiga inhibitor 58.7
CCOC(=O)N1CCN(Cc2nc3c(c(=O)n(C)c(=O)n3C)n2CCCc2ccccc2)CC1	none (no result: VACV mCherry inh, Vaccinia Venus)
COc1cc(C2=NOC(C(=O)Nc3ccc4c(c3)OCO4)C2)cc(OC)c1OC (stereo unspecified)	Cycloheximide cs 18.0 (no result: VACV mCherry inh, Vaccinia Venus, LASV entry inh, MARV entry inh)
Cn1ccc(NC(=O)CCl)n1	VACV mCherry inh inconclusive, Vaccinia Venus inconclusive, LASV entry inh inconclusive, Cycloheximide cs 29, MARV entry inh inconclusive
Cc1ccc(C)c(NC(=O)CCC(=O)N/N=C/c2ccc[nH]2)c1	LASV entry inh 18µM, MARV entry inh inconclusive (no result: VACV mCherry inh, Vaccinia Venus)
Cc1ccc(OCC(=O)Nc2ccc3c(c2)ncn3C)cc1	none (no result: Cycloheximide cs, Shiga inhibitor)
COCCN(C(=O)Cc1cccs1)C(C(=O)NCc1ccc(OC)cc1)c1ccc(OC)cc1 (stereo unspecified)	LASV entry inh inconclusive
N=c1n(CCN2CCCC2)c2ccccc2n1CC(O)c1ccco1 (stereo unspecified)	LASV entry inh inconclusive, MARV entry inh inconclusive (no result: VACV mCherry inh, Vaccinia Venus)
CC(C)(C)OC(=O)C(Cc1ccc(OC(C)(C)C)cc1)NC(=O)CNC(=O)OCc1ccccc1 (stereo unspecified)	VACV mCherry inh 11.2µM, Vaccinia Venus inconclusive, LASV entry inh inconclusive, MARV entry inh inconclusive
CCCCN1C(=O)C(CC(=O)NCc2cccs2)CC(C(=O)N(C(C)C)C(C)C)=C1C (stereo unspecified)	none (no result: LASV entry inh, Cycloheximide cs, MARV entry inh, Shiga inhibitor)
COc1ccc(Cl)cc1NC(=O)CSc1nc(-c2ccccc2)c2ccccc2n1	none (no result: Cycloheximide cs, Shiga inhibitor)
CC1CCC(C(C)C)C(OCC(O)CN2CCCC(C)C2)C1 (stereo unspecified)	VACV mCherry inh inconclusive, LASV entry inh 5.6µM, MARV entry inh inconclusive
CCC(=O)N1CCN(c2nc3ccc(Br)cc3s2)CC1	Cycloheximide cs 36, Shiga inhibitor 59 (no result: VACV mCherry inh, Vaccinia Venus, LASV entry inh, MARV entry inh)
Cc1ccc(C)c(N2CCN(C(=O)NCc3noc4ccccc34)CC2)c1	none (no result: Cycloheximide cs, MARV entry inh, Shiga inhibitor)
CC(C)(C)c1csc(N/N=C/c2ccc(O)cc2)n1	Cycloheximide cs 47, Shiga inhibitor 91 (no result: VACV mCherry inh, Vaccinia Venus, LASV entry inh, MARV entry inh)
O=C(NN=C1CCCC1)c1[nH]c2ccc(Br)cc2c1-c1ccccc1	VACV mCherry inh 11µM, Vaccinia Venus inconclusive, LASV entry inh inconclusive, MARV entry inh 8.9µM
O=C(Nc1nc(-c2ccccn2)cs1)c1cc(Cl)ccc1[N+](=O)[O-]	VACV mCherry inh inconclusive, Vaccinia Venus inconclusive, LASV entry inh 4.5µM, MARV entry inh 2.8µM
Cc1ccccc1NC(=O)c1c(C)oc2ccc(O)c(CN3CCN(C)CC3)c12	MARV entry inh inconclusive (no result: Cycloheximide cs, Shiga inhibitor)
Fc1ccccc1-c1nc(-c2cnccc2C(F)(F)F)no1	Cycloheximide cs 14.6
COc1ccccc1C(=O)Nc1nc2ccccc2[nH]1	LASV entry inh inconclusive, MARV entry inh inconclusive
CCCCCCCCCCCCN1CCSCCS1(=O)=O	none (no result: VACV mCherry inh, Vaccinia Venus, Cycloheximide cs, MARV entry inh, Shiga inhibitor)
O=C(Cn1nc2ccccc2n1)N1CCOc2ccc(CN3CCc4sccc4C3)cc2C1	none (no result: LASV entry inh, Cycloheximide cs, MARV entry inh, Shiga inhibitor)
COC(=O)N/N=C/c1ccc(OCCSc2ccc(Cl)cc2)c(OC)c1	LASV entry inh inconclusive
CC(=O)N1CCc2cc(S(=O)(=O)CCC(=O)Nc3ccc4c(c3)OCCO4)ccc21	Cycloheximide cs 12.2
C=CCNC(=O)/C(C#N)=C/c1ccc(SC)cc1	LASV entry inh inconclusive, Cycloheximide cs 51.9, Shiga inhibitor 81.2
CC(=O)c1ccc(NC(=O)C2CC2c2ccccc2)cc1 (stereo unspecified)	none (no result: Cycloheximide cs, Shiga inhibitor)
Cc1nc(SCC(=O)Nc2ccccc2C)cc(-c2ccccc2)n1	none (no result: Cycloheximide cs, Shiga inhibitor)
COCC(=O)Nc1nc2ccc(C)cc2s1	VACV mCherry inh inconclusive, LASV entry inh inconclusive, Cycloheximide cs 51.9, MARV entry inh inconclusive, Shiga inhibitor 64.8
O=C(/C=C/c1ccco1)NCC1COc2ccccc2O1 (stereo unspecified)	Cycloheximide cs 36
COc1cc(CN(C)CCc2ccccc2)ccc1OCc1ccccc1	MARV entry inh 18µM (no result: VACV mCherry inh, Vaccinia Venus)
C/C(=N/OC(=O)c1ccc(F)cc1)c1ccc(C)cc1	none
CC(=O)N1N=C(c2ccc(C)cc2)OC1c1ccc(C(C)C)cc1 (stereo unspecified)	LASV entry inh inconclusive, Cycloheximide cs 38.3, MARV entry inh inconclusive, Shiga inhibitor 163.9 (no result: VACV mCherry inh, Vaccinia Venus)
